“And” between values parts separate entries of the source, which are not always exact repeats. Equal entries are not always repeated. Out of some 5,500 compounds screened, about 2,000 (36%) were called active. Inconclusive results (about 18%) are left out. Cut-off read from the data, not from the text of the source: active = normalized growth mostly below about 0.91 (no sharp cut-off); inconclusive = no clear call, values can overlap the other calls; inactive = mostly above about 0.92. The list shows a part of the results.
Experiment: chemical genetic growth profiling, strain panel (AID 1159580);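 note: tested at 20 µM; growth read once vehicle control cultures reached saturation at 30 °C; 1 = growth at the plate median or of vehicle wells; lower values mean less growth of the strain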
Conditions: S. cerevisiae deletion strains, growth OD

Measured: normalized growth

COc1ccc(-c2cc(=O)c3cc(OC)ccc3o2)cc1
active: locus YAL030W, strain snc1, active compounds read low 0.928 | locus YBR009C, strain hhf1, active compounds read low 0.902 | locus YCL011C, strain gbp2, active compounds read low 0.887 | locus YDR392W, strain spt3, active compounds read low 0.571 | locus YEL037C, strain rad23, active compounds read low 0.921 | locus YER155C, strain BEM2 (second series), active compounds read low 0.771 | locus YGL253W, strain hxk2, active compounds read low 0.894 | locus YHR142W, strain chs7, active compounds read low 0.84 | locus YJL164C, strain tpk1, active compounds read low 0.912
inactive: locus YAL013W, strain DEP1, active compounds read low 0.982 | locus YAL021C, strain ccr4, active compounds read low 0.964 | locus YAL026C, strain drs2, active compounds read low 0.922 | locus YBL061C, strain skt5, active compounds read low 0.937 | locus YBR021W, strain FUR4, active compounds read low 0.908 | locus YBR023C, strain chs3, active compounds read low 0.916 | locus YBR171W, strain sec66, active compounds read low 0.95 | locus YBR229C, strain ROT2, active compounds read low 0.999 | locus YBR231C, strain swc5, active compounds read low 0.939 | locus YBR279W, strain paf1, active compounds read low 0.944 | locus YCL016C, strain dcc1, active compounds read low 0.944 | locus YCL029C, strain bik1, active compounds read low 0.987 | locus YCL061C, strain MRC1, active compounds read low 0.96 | locus YCL069W, strain vba3, active compounds read low 0.945 | locus YCR088W, strain abp1, active compounds read low 0.94 | locus YDL005C, strain med2, active compounds read low 0.949 | locus YDL035C, strain GPR1, active compounds read low 0.977 | locus YDL040C, strain nat1, active compounds read low 0.95 | locus YDL074C, strain BRE1, active compounds read low 0.918 | locus YDL101C, strain DUN1, active compounds read low 0.983 | locus YDL134C, strain PPH21, active compounds read low 1.04 | locus YDL185W, strain tfp1, active compounds read low 0.946 | locus YDL192W, strain arf1, active compounds read low 0.978 | locus YDR001C, strain nth1, active compounds read low 0.942 | locus YDR069C, strain doa4, active compounds read low 0.948 | locus YDR101C, strain arx1, active compounds read low 0.946 | locus YDR137W, strain rgp1, active compounds read low 0.883 | locus YDR150W, strain NUM1, active compounds read low 0.983 | locus YDR159W, strain sac3, active compounds read low 0.925 | locus YDR162C, strain NBP2, active compounds read low 1.01 | locus YDR195W, strain ref2 1.04 | locus YDR297W, strain sur2, active compounds read low 0.955 | locus YDR318W, strain mcm21, active compounds read low 1.02 | locus YDR334W, strain swr1, active compounds read low 0.931 | locus YDR335W, strain msn5, active compounds read low 0.962 | locus YDR388W, active compounds read low 1 | locus YDR502C, strain sam2, active compounds read low 0.968 | locus YEL003W, strain gim4, active compounds read low 0.956 | locus YEL061C, strain CIN8 (second series), active compounds read low 0.93 | locus YEL061C, strain CIN8, active compounds read low 1.01 | locus YER015W, strain faa2, active compounds read low 0.969 | locus YER016W, strain bim1, active compounds read low 0.954 | locus YER110C, active compounds read low 0.974 | locus YER111C, strain swi4, active compounds read low 0.943 | locus YER155C, strain BEM2, active compounds read low 0.985 | locus YER167W, strain BCK2, active compounds read low 0.997 | locus YFR010W, strain ubp6, active compounds read low 0.906 | locus YGL078C, strain dbp3, active compounds read low 0.995 | locus YGL086W, strain mad1, active compounds read low 0.938 | locus YGL167C, strain pmr1, active compounds read low 0.924 | locus YGL173C, strain kem1, active compounds read low 0.947 | locus YGL227W, strain vid30, active compounds read low 0.947 | locus YGL240W, strain doc1, active compounds read low 0.892 | locus YGL248W, strain PDE1, active compounds read low 1.01 | locus YGR078C, strain PAC10, active compounds read low 0.988 | locus YGR135W, strain pre9, active compounds read low 1.01 | locus YGR229C, strain SMI1, active compounds read low 0.961 | locus YGR252W, strain gcn5, active compounds read low 1.04 | locus YHR013C, strain ard1, active compounds read low 0.972 | locus YHR027C, strain rpn1, active compounds read low 0.949 | locus YHR030C, strain SLT2, active compounds read low 0.998 and 0.956 | locus YHR079C, strain IRE1 (second series), active compounds read low 0.997 | locus YHR079C, strain IRE1, active compounds read low 0.928 | locus YHR094C, strain hxt1, active compounds read low 1.01 | locus YHR129C, strain ARP1, active compounds read low 0.985 | locus YHR200W, strain rpn10, active compounds read low 0.985 | locus YIL066C, strain RNR3, active compounds read low 0.999 | locus YIL073C, strain SPO22, active compounds read low 0.973 | locus YIL125W, strain kgd1, active compounds read low 0.99 | locus YIR030C, strain dcg1, active compounds read low 1.01 | locus YJL092W, strain hpr5, active compounds read low 0.948 | locus YJL095W, strain BCK1 (second series), active compounds read low 0.95 | locus YJL095W, strain BCK1, active compounds read low 0.96 and 0.964 | locus YJL115W, strain asf1, active compounds read low 0.936 | locus YJL129C, strain trk1, active compounds read low 0.937 | locus YJL134W, strain LCB3, active compounds read low 0.996 | locus YJL154C, strain vps35, active compounds read low 0.942 | locus YJL166W, strain qcr8, active compounds read low 0.913 | locus YJL168C, strain set2, active compounds read low 1 | locus YJL187C, strain SWE1 (second series), active compounds read low 0.972
